Reference: PubChem BioAssay (NCI)
About 79,000 compounds went through this panel and 15% of them were active in at least one assay; those are over-represented in the sample as a whole. Values without a mark were called inactive. Active and inactive are the calls of the source. No stated cut-off is given here; in the data, active means growth inhibition above about 70%; inactive means the rest.

Experiments:
[1] = NCI Yeast Anticancer Drug Screen. Data for the rad50 strain (AID 155);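 further: 0% = growth of vehicle-only cultures of the same strain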; details: S. cerevisiae rad50 strain growth inhibition; at 50.0 µM; stronger effect = higher value
Summary of the method: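 Cells are treated with compound, grown, and their growth is then scored against vehicle-only cultures of the same repair-deficient yeast strain.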

[2] = NCI Yeast Anticancer Drug Screen. Data for the mec2-1 strain (AID 157); details: S. cerevisiae mec2-1 strain, at 50.0 µM, stronger effect = higher value
Summary of the method: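 mec2-1 yeast strain, carrying an alteration in DNA damage repair or cell cycle control, was exposed to compounds; growth inhibition was measured relative to vehicle-treated controls.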

[3] = NCI Yeast Anticancer Drug Screen. Data for the sgs1 mgt1 strain (AID 161);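 further: 0% = growth of cultures given vehicle only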; details: S. cerevisiae sgs1 mgt1 strain, at 50.0 µM, stronger effect = higher value
Summary of the method: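 Yeast cells carrying a defined DNA-repair defect were exposed to test compounds. Growth inhibition was measured relative to vehicle-treated controls.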

[4] = NCI Yeast Anticancer Drug Screen. Data for the cln2 rad14 strain (AID 165);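 further: 0% = growth equal to vehicle treated cultures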; details: S. cerevisiae cln2 rad14 strain, at 50.0 µM, stronger effect = higher value
Summary of the method: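 Yeast carrying cln2 and rad14 alterations (cell cycle control and DNA damage repair) were exposed to compounds. Growth inhibition was measured against vehicle-treated controls.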

[5] = NCI Yeast Anticancer Drug Screen. Data for the bub3 strain (AID 167); details: S. cerevisiae bub3 mutant strain, at 50.0 µM, stronger effect = higher value
Summary of the method: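 Part of a panel of yeast mutants defective in DNA damage repair or cell cycle regulation. Each strain is grown with compound, and inhibition is calculated relative to solvent-treated cultures.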

[6] = NCI Yeast Anticancer Drug Screen. Data for the mlh1 rad18 strain (AID 175); details: S. cerevisiae mlh1 rad18 strain growth inhibition; at 50.0 µM; stronger effect = higher value
Summary of the method: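 Growth inhibition of the yeast strain was measured after compound exposure and expressed relative to vehicle-treated controls. The strain carries defined defects in DNA damage repair.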

Structure (SMILES)	growth inhibition [1]	growth inhibition [2]	growth inhibition [3]	growth inhibition [4]	growth inhibition [5]	growth inhibition [6]
O=[N+]([O-])C(/C=N/Nc1ccccc1)/C=N/Nc1ccccc1	-5.95%	-8.3%	-20.8%	-6.55%	-24.6%	-10.9%
COc1cccc(/C=C2/Sc3sc(C(C)=O)c(C)[n+]3C2=O)c1O	-15.9%	-1.55%	8.7%	-2.05%	-4.55%	-9.6%
Cc1ccc(C)c(NC(=O)c2ccc([N+](=O)[O-])cc2)c1	-4.55%	17.4%	10%	-11.8%	16.4%	23.6%
Nc1nc(-c2cccc([N+](=O)[O-])c2)c(N=Nc2ccc(Br)cc2)s1	10.3%	12.4%	23.1%	15.8%	-3.25%	5.95%
CS(=O)(=O)Cc1cc(-c2ccccc2)no1	15.1%	28.1%	8.7%	-3.4%	7.75%	9.85%
OC1CC2CCCCC2CC1Cl (stereo not drawn)	6.15%	1.35%	0.7%	-16.6%	-19.1%	5.5%
CCOC(=O)C[P+](c1ccc(OC)cc1)(c1ccc(OC)cc1)c1ccc(OC)cc1	90.8% (active)	95.8% (active)	92.5% (active)	92.9% (active)	92.3% (active)	91.5% (active)
O=C(/C(=C/c1ccccc1)N1CCOCC1)c1cccc2ccccc12	18.9%	-2.15%	17.1%	14.7%	21.4%	19.9%
NC(=O)c1ccccc1N=NNc1ccccc1	17.5%	-4.65%	2.8%	-28.5%	-25.1%	16.1%
O=CNC(CSC(=O)c1ccccc1)C(=O)O (stereo not drawn)	-0.35%	-3.75%	-7.2%	-15.2%	-11.7%	-12.7%
CCOC(=O)/C(Cl)=C1\SN(C(=O)OCC)N=C1C	-7.65%	-3.7%	-11.4%	54.7%	3.8%	3.65%
O=C(NC(=O)c1ccccc1O)c1ccccc1	-4.6%	5.45%	-15.4%	-0.35%	-19.5%	-11.2%
C=C1C(=O)O[C@H]2[C@H]1[C@H](OC(=O)/C(C)=C\C)CC(=C)[C@@H]1[C@H](O)[C@H]3O[C@@]3(C)[C@@]12O	3.85%	-14.8%	21.2%	5.25%	-5.95%	-18%
Brc1cc(Br)c2c(c1)CN(C1CCCCC1)CO2 (tested in a mixture with another compound)	-0.15%	3.85%	-0.4%	-18.9%	-1.6%	-7.45%
NC(CO)CSCc1ccccc1 (stereo not drawn)	1.65%	1.6%	11.6%	-4.4%	13.3%	-0.65%
c1ccc2cc3c(cc2c1)Cn1c-3nc2ccccc21	19.4%	-8.7%	13.2%	6.55%	11.4%	27.8%
CCOC(=O)c1ccc(N=Cc2cccs2)cc1	-1.9%	28.4%	17.1%	9.5%	0%	17.4%
CCCCN(CCCC)CCC(O)c1ccc(OC)c2ccccc12 (stereo not drawn)	44.6%	4.55%	56.2%	57.4%	16.4%	49.7%
COc1ccc(-c2cc(-c3ccccc3)nc(/N=C\c3ccccc3)n2)c(O)c1	-10.7%	-20.4%	-15.5%	-17.9%	-34.7%	-51.2%

Structure (SMILES)	growth inhibition [1]	growth inhibition [2]	growth inhibition [3]	growth inhibition [4]	growth inhibition [5]	growth inhibition [6]
CCOC(=O)C1CCCCN1C(=O)OCc1ccccc1 (stereo not drawn)	-6.95%	-1.75%	0.75%	-8.05%	20.9%	-42.3%
N#CC(F)(F)C(F)(F)C(F)(F)C(F)(F)C(F)(F)C(F)(F)C(F)(F)F	33.5%	-18.8%	-11.2%	-21.8%	-15.3%	-4.6%
Cc1cc(=O)oc2c(C(=O)/C=C/N(C)C)c(O)ccc12	-29.9%	4.1%	7.85%	0.25%	9.95%	7.7%
COc1cc2cc3c(c(O)c2c(O)c1/C=C/C(C)C)C(=O)CC(C)(OC(C)=O)C3 (stereo not drawn)	36.3%	8.95%	36.5%	30.4%	18.8%	74.2% (active)
O=C(Nc1ccccc1O)C(O)C(O)C(O)C(O)CO (stereo not drawn)	35%	30.7%	38.8%	23.2%	52.1%	58.8%
CCOC(=O)CCC1(C(=O)OC)C(=O)CCCCCCCC1C(=O)OC (stereo not drawn)	-1.85%	-5.65%	20.3%	20.6%	19.4%	7.3%
CCOC(=O)NC(=O)c1cn(CCN2CCN(C(=O)CCCCCCCCCCC(=O)N3CCN(CCn4cc(C(=O)NC(=O)OCC)c(=O)[nH]c4=O)CC3)CC2)c(=O)[nH]c1=O	16.4%	4.15%	11.2%	-1.35%	-3.45%	8.55%
CC1(C)OC[C@@H](O)[C@H](Br)CO1	-14.7%	-36%	-20.9%	-3.95%	-32.9%	-28.1%
COc1ccc(/C=N/NC(=O)c2ccccc2NC(=O)c2ccccc2Cl)cc1	17.4%	-25.1%	29.1%	-13.7%	7.25%	24.7%
Cc1cc2c(C)nn(Cc3ccc(Cl)cc3)c2c(C#N)c1C	25.4%	-8.85%	15.6%	2.85%	22.1%	18.9%
COC(=O)c1cccc2c(N)c(N)cc(C(=O)OC)c12	17.5%	18.2%	24.8%	28.2%	9.3%	31.4%
CCOC(=O)CCc1ccc(NC(=O)/C=C/c2ccc([N+](=O)[O-])o2)cc1	55%	29.1%	56.3%	53.8%	34.8%	36.7%
NC(N)=N/N=C1/C(=O)N(C2CCCCCC2)C(=O)C1C(=O)NC1CCCCCC1 (stereo not drawn)	35.8%	5.3%	14.9%	23.9%	6.4%	28.1%
CC(C)Cc1ccc(NC2=C(Cl)C(=O)c3ccccc3C2=O)cc1	19.3%	19.7%	13.7%	25.1%	15.1%	28.1%
CCc1nc(N)nc(N)c1-c1ccc(NC(C)c2ccccc2)c([N+](=O)[O-])c1 (stereo not drawn)	13.6%	-8.4%	14.5%	-1.1%	9.1%	-7.6%
CN(CC(O)CN1CCCc2ccccc21)C1CCCCC1 (stereo not drawn)	-5.8%	0.25%	17.9%	-16%	46%	19.2%
OCC1OC(n2nc(-c3ccccc3)nc2-c2cnccn2)C(O)C(O)C1O (stereo not drawn)	-37.4%	-35.8%	-31.4%	3.65%	-46.1%	-43.5%
O=C(Cc1ccccc1)N(c1ccccc1)c1ccccc1	23.5%	-9.25%	13%	14.7%	49.9%	5.9%
COc1cc(NCCN=C(N)NC#N)c2ncccc2c1	0.95%	4.75%	-0.7%	-18.4%	-15.4%	2.6%
